Reference: PubChem BioAssay AID624115 (Johns Hopkins Ion Channel Center, 2012)
Screen size: about 4,000 compounds; about 350 (8.8%) were called active.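 The calls were made as follows: active = calcium fluorescence ratio at least three times the spread of buffer wells, meaning a non-specific response in parental cells; inactive = the rest.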 The list is a sample of the results.

Test: nonspecific Ca2+ signal without MrgX1 expression – cell-based, Fluo-4 calcium flux, duplicate, agonist mode, counter-screen for MrgX1 agonist project, primary screen (AID 624115)
Settings: parental HEK293, Fluo-4 calcium fluorescence (FDSS), at 10 µM; active compounds read high

Compound | fluorescence ratio F(max-min)/F0
Cc1ccc(N/C(N)=N/c2nc(C(F)(F)F)cc(C(F)(F)F)n2)cc1 | inactive
COc1ccc(C(=O)NNC(=S)NC(=O)c2ccccc2)cc1 | 130 (active)
CCS(=O)(=O)c1ccc2c(c1)N(S(=O)(=O)c1ccccc1)CC(C(=O)O)O2 (stereo not given) | inactive
CC1CCN(S(=O)(=O)c2nnc(NC(=O)COc3ccccc3F)s2)CC1 | inactive
CCOc1ccc(C(=O)NC2CCN(S(=O)(=O)CC)CC2)cc1 | inactive
Cc1onc(-c2ccccc2)c1C(=O)NNC(=S)NC(=O)c1ccc(F)cc1 | 123 (active)
Cc1ccnc(-n2sc3ccccc3c2=O)n1 | inactive
COCC(C)NC(=O)c1ccc(Cl)c(Cl)c1 (stereo not given) | inactive
CCOC1CCCCC1NS(=O)(=O)c1ccc(Cl)cc1 (stereo not given) | inactive
CCOC(=O)C1=C(O)/C(=C/c2cc(C)n(-c3ccccc3)c2C)N=C1C | inactive
Cc1[nH][nH]c(=O)c1C(c1ccc(-c2ccc(Cl)cc2)o1)c1c(C)[nH][nH]c1=O | 48.2 (active)
COc1ccc(C(=O)NC2CCCc3c2cnn3-c2cccc(C)c2C)c(OC)n1 (stereo not given) | inactive
CCN(C(=O)CSc1nnc2ccccn12)C1CCS(=O)(=O)C1 (stereo not given) | inactive
COc1cc(C2/C(=C(\O)c3ccc4c(c3)CC(C)O4)C(=O)C(=O)N2Cc2ccco2)ccc1O (stereo not given) | inactive
CC(=O)N1c2ccc(S(=O)(=O)N3CCCC(C(=O)Nc4cccc(Cl)c4)C3)cc2CC1C (stereo not given) | inactive
CCCc1cc(=S)n2c([nH]c3ccccc32)c1C#N | 71.7 (active)
COC(=O)Cc1cc(=O)n(-c2nc3ccccc3s2)[nH]1 | inactive
O=C(Nc1nnc(-c2ccccc2)o1)c1cc(-c2cccs2)nc2ccccc12 | inactive
C=CCOc1cccc(C2C(C(=O)c3ccc(C)o3)=C(O)C(=O)N2c2nnc(C)s2)c1 (stereo not given) | inactive
Cc1ccc(-c2nn(C(C)(C)C)c3ncnc(N)c23)cc1 | inactive
COc1ccc(C2SCCN2S(=O)(=O)c2ccccc2)cc1OC (stereo not given) | inactive
CCCCCCCCCCOC(=O)Cn1c(COc2cccc(OC)c2)[n+](C)c2ccccc21 | inactive

Compound | fluorescence ratio F(max-min)/F0
CCOC(=O)c1c(NC(=O)CSc2cn(CC)c3ccccc23)sc2c1CCC2 | inactive
Cc1cccc(-n2c(Cc3cc(=O)[nH]c(=O)[nH]3)nnc2SC(C)C)c1 | inactive
CCC1CCCCN1CCNC(=O)c1[nH]c(C)c(C(C)=O)c1C (stereo not given) | inactive
Cc1c(C(=O)N2CCN(c3ccc(F)cc3)CC2)oc2c1C(=O)CCC2 | inactive
Cc1ccc(C(C(=O)NC2CCCCC2)N(C(=O)c2csnn2)C2CC2)o1 (stereo not given) | inactive
Cc1ccc(S(=O)(=O)N(C)c2nc3ccccc3n3c(C(C)C)nnc23)cc1 | inactive
O=C(Nc1ccccc1N1CCCCC1)c1ccc2nccnc2c1 | inactive
O=C(CCN1CCc2ccccc2C(O)(c2ccccc2)C1)c1ccc2c(c1)OCCO2 (stereo not given) | inactive
Fc1ccc2[nH]c3c(N4CCSCC4)ncnc3c2c1 | 51.9 (active)
Cc1cc(=O)oc2cc(NC(=O)C3CC(=O)N(Cc4ccccc4)C3)ccc12 (stereo not given) | inactive
Cc1c(C)c2c(OCC(=O)N[C@@H](C(=O)O)c3ccccc3)cc3c(c2oc1=O)CCC(C)(C)O3 | inactive
COc1ccc(C(=O)NC(=S)NNC(=O)CCc2ccccc2)cc1 | 101 (active)
Cc1occc1C(=O)Nc1nnc(-c2ccncc2)s1 | inactive
COc1ccc(C(=O)NC(=S)NNC(=O)c2c(-c3ccccc3)noc2C)cc1 | 108 (active)
O=C(Nc1ccccc1)c1nnsc1S(=O)(=O)c1ccc(Cl)cc1 | inactive
O=C(Nc1ccc(Br)cc1F)C1CC(=O)N(C2CCCCC2)C1 (stereo not given) | inactive
CCOc1ccc2nc(/N=C/c3nc(-c4ccccc4)oc3O)sc2c1 | 114 (active)
COC(=O)c1c(NC(=O)CN(c2ccc(C)c(C)c2)S(C)(=O)=O)sc2c1CCCC2 | inactive
CCN(c1cccc(C)c1)S(=O)(=O)c1ccc(-c2coc(C)n2)cc1 | inactive
CCOC(=O)c1c(NC(=O)CNC2CCCc3ccccc32)sc(C(N)=O)c1C (stereo not given) | inactive
Cc1ccc(-n2cnc3ncnc(-c4ccccc4)c32)cc1 | inactive
Cc1cccc(Cn2cnc3c(N)c(C)c(C)cc32)c1 | inactive

Compound | fluorescence ratio F(max-min)/F0
O=C(CSc1ncccn1)NC(=O)NCc1ccccc1 | inactive
COc1ccc(S(=O)(=O)N2CCOCC2)c(C)c1C | inactive
COc1ccc(C(=O)CSc2n[nH]c(N)n2)cc1 | inactive
COc1ccc(Cc2nc(-c3ccccn3)no2)cc1OC | inactive
Brc1ccccc1C1Nc2cccc3cccc(c23)N1 | inactive
CC(Oc1ccc2ccccc2c1)C(=O)NNC(=S)NC(=O)c1ccco1 (stereo not given) | inactive
CCOc1ccc(NC(=O)N2CC=C(n3c(=O)[nH]c4ccccc43)CC2)cc1 | inactive
CCCCC(=O)Nc1ccc2c(c1)C(=O)NC2=O | inactive
S=C(NCc1ccc(Cl)cc1)NC12CC3CC(CC(C3)C1)C2 | inactive
Fc1cccc(Cl)c1COc1ccc(-c2nnco2)cc1 | inactive
Cc1ccc2nc(Nc3ccccc3)cc(C)c2c1 | inactive
Cc1ccc2c(C)c(C(=O)N(C)CCC3CCCCO3)oc2c1C (stereo not given) | inactive
Cc1ccc(Nc2nc(-c3ccc(O)cc3O)cs2)nc1 | inactive
O=C1C(=O)N(CC2COc3ccccc3O2)c2ccccc21 (stereo not given) | 64.3 (active)
COc1cc(C)c(C)cc1S(=O)(=O)N1CCCc2ccccc21 | inactive
CC1CCCCN1S(=O)(=O)c1ccc(C(=O)Nc2nnc(-c3cccs3)o2)cc1 (stereo not given) | inactive
O=C(CN1CCN(c2ccccn2)CC1)NC1CCCCC1 | inactive
CCc1ccc(N(CC(=O)Nc2sc3c(c2C(=O)OC)CCCC3)S(C)(=O)=O)cc1 | inactive
CCCc1[nH]nc2c1C(c1ccc(Br)s1)C(C#N)=C(N)O2 (stereo not given) | inactive
Cc1ccc(Cc2cnc(N)s2)o1 | inactive
Cc1nc(N2CCN(c3ccccn3)CC2)c2c(C)c(C(=O)Nc3ccc(F)c(Cl)c3)sc2n1 | inactive
CN(C)CCn1c(=S)[nH]c2ccc(Cl)cc2c1=O | inactive

Compound | fluorescence ratio F(max-min)/F0
CC(C)(C)Nc1c(-c2cccs2)nc2ccccn12 | inactive
Nc1ccc(Oc2ccc(Cl)cc2)cc1 | inactive
CCCCCCCCCCOC(=O)Cn1c(COc2ccc(C)cc2)[n+](C)c2ccccc21 | inactive
O=C(c1cccc(S(=O)(=O)Nc2ccccc2Cl)c1)N1CCN(C(=O)c2ccco2)CC1 | inactive
O=C(C1CCN(S(=O)(=O)c2cnc[nH]2)CC1)N1CCN(Cc2ccc3c(c2)OCO3)CC1 | inactive
CC(=O)N(C1=C(Cl)C(=O)c2ccccc2C1=O)c1ccc(C(=O)O)cc1 | inactive
COC(=O)c1c(NC(=O)c2c(Cl)cnn2C)sc(C)c1C | inactive
Cc1cc(Br)ccc1NC(=O)c1cnc(N2CCN(c3ccccn3)CC2)c2ccccc12 | inactive
Nc1cc(OC(=O)c2ccccc2Br)nn1S(=O)(=O)c1ccccc1 | inactive
COc1ccccc1Oc1nc(-c2cccnc2)nc2ccccc12 | inactive
Cc1ccc2nc(-c3ccc(NC(=O)CN(C)S(=O)(=O)c4ccccc4)cc3)sc2c1 | inactive
CC(C)(C)n1c(=O)[nH]c2c(c1=O)CCC2 | inactive
COC(=O)c1ccc(COC(=O)C2CCN(S(=O)(=O)c3c(Cl)cccc3Cl)CC2)o1 | inactive
CC(C)OCCCNc1ncnc2c1[nH]c1ccc(F)cc12 | inactive
CC(C)CC(=O)N/C(N)=N/c1nc2ccccc2s1 | inactive
CCOC(=O)C1=C(O)CSC1=Nc1cccc(Cl)c1 | inactive
CCC(C)c1ccccc1N1CC(C(=O)N2CCN(S(=O)(=O)c3ccc(F)cc3)CC2)CC1=O (stereo not given) | inactive
C=CCNC(=O)c1csc(-c2ccccc2)n1 | inactive
CCOC(=O)c1c(C)[nH]c(=S)c(C#N)c1-c1ccccc1 | inactive
Cc1nn(-c2ccccc2)c(C)c1NC(=O)COc1ccc(Cl)cc1Cl | inactive
CC(=O)Nc1ccc(OC(=O)COc2ccc(Br)cc2)cc1 | inactive
CCNC(=O)c1c(O)c2cccc3c2n(c1=O)CC3 | inactive

Compound | fluorescence ratio F(max-min)/F0
CC1(C(=O)O)CCC(C(=O)Nc2ccc(Cl)c(Cl)c2)C1(C)C (stereo not given) | 47.3 (active)
CC(C)CC(=O)NC(=S)NNC(=O)c1cccc([N+](=O)[O-])c1 | 53 (active)
Cc1nn(-c2ccccc2)c2c1C(c1ccc(F)cc1)C(C#N)=C(N)O2 (stereo not given) | inactive
C(=N\n1cnnc1)/c1cccnc1 | inactive
CCc1cc2c(SCC(=O)Nc3ncc(Cl)c(C)c3Cl)ncnc2s1 | inactive
COCCNC(=O)C1CCN(S(=O)(=O)c2ccc3c(c2)OCCO3)CC1 | inactive
Clc1ccc(-c2nc3ccccn3c2CN2CCSCC2)cc1 | inactive
Cc1cc(C)cc(NC(=S)NCCc2c[nH]c3ccccc23)c1 | inactive
Cc1ccc2nc(-c3ccc(NC(=O)c4cccnc4)cc3)oc2c1 | inactive
COc1ccc(-n2c(SCC(=O)NCc3ccco3)nnc2-c2c[nH]c3ccccc23)cc1 | inactive
CCN(CC)CC(=O)Nc1nn(-c2ccccc2)nc1C(N)=O | inactive
COc1cc(C(F)(F)F)nc2c(Br)c(C(C)(C)C)nn12 | inactive
Cc1ccc2cc(/C=N/Nc3ccc(C(=O)O)cc3)c(Cl)nc2c1 | inactive
COc1ccc(C(=O)Nc2c(N)nc(SCC(=O)N3CCC(C)CC3)[nH]c2=O)cc1OC | inactive
COC(=O)Cn1c(O)c(N=NC(=O)OC)c2ccccc21 | inactive
O=C(COC(=O)c1ccc(NS(=O)(=O)c2cccs2)cc1O)Nc1ccc(F)cc1 | inactive
CCOC(=O)c1[nH]c2ccc(C)cc2c1N=C(C)N(C)C | 46.4 (active)
COCCCNC(=O)C1CCN(c2ccc(N3CCOCC3)nn2)CC1 | inactive
CCSc1nsc(NC(=O)Nc2cccc(C(C)=O)c2)n1 | inactive
O=C(CC(O)(C(F)(F)F)C(F)(F)F)Nc1ccc(Cl)c(Cl)c1 | 45.3 (active)
O=C(c1ccc(O)cc1)c1ccc(C(=O)O)c(C(=O)O)c1 | inactive
Cc1ccc2c(c1)c1ncnc(N3CCc4ccccc4C3)c1n2C | inactive
